{
  "source": "PubChem BioAssay (Tox21)",
  "note": "Records with an inconclusive call do not appear. Entries that show only a call come without a potency. A number with no mark means an inactive call. Active and inactive are the calls of the source. The call rests on the fitted dose curve; in most records, active means well fitted inhibition curve with a large enough effect in the signal ratio in the repeat runs (not every such curve was filed as active); inconclusive means weak or mixed curves; inactive means flat fitted curve, though single readings scatter; the % refers to the signal ratio. Potency means the concentration at half of the fitted maximal effect.",
  "data": [
    {"target": "Progesterone receptor (Homo sapiens) (UniProt P06401)", "sequence (P06401 whole entry, looked up)": "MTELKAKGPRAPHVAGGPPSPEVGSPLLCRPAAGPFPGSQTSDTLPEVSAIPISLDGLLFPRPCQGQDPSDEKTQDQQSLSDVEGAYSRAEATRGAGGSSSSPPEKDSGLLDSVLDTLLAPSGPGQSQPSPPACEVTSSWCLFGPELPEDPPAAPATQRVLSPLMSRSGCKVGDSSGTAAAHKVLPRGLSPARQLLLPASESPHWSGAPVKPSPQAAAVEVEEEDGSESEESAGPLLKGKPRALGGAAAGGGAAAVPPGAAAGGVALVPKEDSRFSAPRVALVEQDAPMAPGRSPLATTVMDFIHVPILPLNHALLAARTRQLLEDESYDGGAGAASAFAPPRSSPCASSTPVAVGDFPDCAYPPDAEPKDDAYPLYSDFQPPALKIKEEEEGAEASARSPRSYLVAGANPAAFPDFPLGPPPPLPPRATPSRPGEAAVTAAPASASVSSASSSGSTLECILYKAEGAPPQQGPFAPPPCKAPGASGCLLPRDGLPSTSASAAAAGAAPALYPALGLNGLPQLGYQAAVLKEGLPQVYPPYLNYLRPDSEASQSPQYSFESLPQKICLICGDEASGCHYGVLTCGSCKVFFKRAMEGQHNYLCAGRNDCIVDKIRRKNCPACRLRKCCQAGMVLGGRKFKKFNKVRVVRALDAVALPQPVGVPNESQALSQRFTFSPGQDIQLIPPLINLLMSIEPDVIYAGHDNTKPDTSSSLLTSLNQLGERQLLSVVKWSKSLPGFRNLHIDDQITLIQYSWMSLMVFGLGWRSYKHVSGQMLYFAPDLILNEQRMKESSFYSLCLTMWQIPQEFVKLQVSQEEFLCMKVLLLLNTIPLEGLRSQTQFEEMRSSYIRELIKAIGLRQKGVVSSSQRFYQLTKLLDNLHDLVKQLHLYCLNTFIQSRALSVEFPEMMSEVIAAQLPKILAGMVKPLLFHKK", "assay": "qHTS assay to identify small molecule antagonists of the progesterone receptor (PR) signaling pathway (AID 1346795)", "conditions": "PR-UAS-bla HEK293T, beta-lactamase FRET ratio, 16 h; series mostly up to 92.4 µM", "excerpt": "National Center for Advancing Translational Sciences [NCATS]\nNIH Chemical Genomics Center [NCGC]\nU.S. Environmental Protection Agency [EPA]\nNational Institutes of Environmental Health Sciences [NIEHS]\nNational Toxicology Program [NTP]\nU.S. Food and Drug Administration [FDA]\nProgesterone receptor (PR), a nuclear hormone receptor, plays an important role in development, metabolic homeostasis and reproduction. […] Endocrine disrupting chemicals (EDCs) and their interactions with steroid hormone receptors like PR causes disruption of normal endocrine function. To identify the compounds that inhibit PR signaling, a PR-UAS-bla GripTite cell line i.e. PR-UAS-bla HEK293T (Invitrogen, Carlsbad, CA, USA) containing a beta-lactamase reporter gene under the control of an Upstream Activator Sequence (UAS) was used to screen Tox21 10K compound library.\nTox21 Assay Protocol Summary:\nPR-UAS-bla HEK293T cells were dispensed at 3,000 cells/4 uL of assay medium containing 2% charcoal stripped FBS per well into black wall/clear-bottom 1536-well plates using a Multidrop Combi (ThermoFisher Scientific, Waltham, MA) dispenser. After the assay plates were incubated at a 37C and 5% CO2 for 6 hr, 23 nL of compounds dissolved in DMSO, positive controls or DMSO only was transferred to the assay plate by a Pintool station (Kalypsys, San Diego, CA), followed by addition of 1 uL (1nM as final concentration) of Promegestone (R5020) in assay medium using a BioRAPTR FRD (Flying Reagent Dispenser, Aurora Discovery, San Diego, CA). The plates were incubated at 37C and 5% CO2 for 16 hr. Then 1 uL of LiveBLAzer B/G FRET substrate was added using a FRD. After the plates were incubated at room temperature for 2 hours, fluorescence intensity was measured by an Envision plate reader (PerkinElmer, Shelton, CT).", "values": [
      {"smiles": "O=c1[nH]nc(-c2ccc([N+](=O)[O-])o2)o1", "Potency": "inactive"},
      {"smiles": "CNc1ccccc1", "Potency": "inactive"},
      {"smiles": "CCCCCCCCCCCCSCCOCCO", "Potency": "inactive"},
      {"smiles": "CC(=O)Nc1cccc(N)c1", "Potency": "inactive"},
      {"smiles": "CC(C)(C)c1cc(C=O)cc(C(C)(C)C)c1O", "Potency": "inactive"},
      {"smiles": "O=C(Cl)c1cc(Cl)cc(Cl)c1", "Potency": "inactive"},
      {"smiles": "CC/C=C\\CCO", "Potency": "inactive"},
      {"smiles": "O=[N+]([O-])c1ccccc1CCO", "Potency": "inactive"},
      {"smiles": "O=C(C1CCCCC1)N1CC(=O)N2CCCc3ccccc3C2C1", "note": "(stereo not given)", "Potency": "inactive"},
      {"smiles": "CCC(C(=O)O)c1ccc(N2Cc3ccccc3C2=O)cc1", "note": "(stereo not given)", "Potency": "inactive"},
      {"smiles": "NC(=O)c1ccccc1C(N)=O", "Potency": "inactive"},
      {"smiles": "CCOC(C)OCC", "Potency": "inactive"},
      {"smiles": "COc1ccc(C(=O)Nc2ccccc2)cc1[N+](=O)[O-]", "Potency": "54.9 µM (active)"},
      {"smiles": "CC/C=C/CCO", "Potency": "inactive"},
      {"smiles": "CCC1=C(C)CN(C(=O)NCCc2ccc(S(=O)(=O)NC(=O)NC3CCC(C)CC3)cc2)C1=O", "note": "(stereo not given)", "Potency": "inactive"},
      {"smiles": "N#C[C@@H]1CC(F)(F)CN1C(=O)CNC1CC2CCC(C1)N2c1ncccn1", "note": "(stereo not given in full)", "Potency": "inactive"},
      {"smiles": "C=CC(C)CCC=C(C)C", "note": "(stereo not given)", "Potency": "inactive"},
      {"smiles": "CCCCCCCCCCCCSC#N", "Potency": "inactive"},
      {"smiles": "Nc1ccc(C(=O)Oc2ccccc2)c(O)c1", "Potency": "23.7 µM (active)"},
      {"smiles": "O=C(O)c1ccncc1", "Potency": "inactive"},
      {"smiles": "CCCCC(CC)COCCC#N", "note": "(stereo not given)", "Potency": "inactive"},
      {"smiles": "CC1=CC(=C(c2ccc(N)cc2)c2ccc(N)cc2)C=CC1=N", "activity change, negative = inhibition": "5.6% [at 8.39 µM]"},
      {"smiles": "Cc1ccccc1CCO", "Potency": "inactive"},
      {"smiles": "O=C(O)c1ccccc1[N+](=O)[O-]", "Potency": "inactive"},
      {"smiles": "C=CCCC", "Potency": "inactive"},
      {"smiles": "CC1(C)[C@@H]2CC[C@]3(C2)[C@@H]1C(=O)CCC3(C)C", "Potency": "inactive"},
      {"smiles": "OCCc1ccncc1", "Potency": "inactive"},
      {"smiles": "CCCOC(C)=O", "Potency": "inactive"},
      {"smiles": "CCCCCCCCCCCCCCCCCCCl", "activity change, negative = inhibition": "7.9% [at 8.39 µM]"},
      {"smiles": "CCc1c(C)[nH]c2c1C(=O)C(CN1CCOCC1)CC2", "note": "(stereo not given)", "Potency": "inactive"},
      {"smiles": "CCOCCn1c(N2CCCN(C)CC2)nc2ccccc21", "Potency": "inactive"},
      {"smiles": "C=C(C)C(=O)OCCCCCCCCCCOC(=O)C(=C)C", "Potency": "inactive"},
      {"smiles": "CCCCCCCCOCCCN", "Potency": "inactive"},
      {"smiles": "CC(C)(C)NCC(O)COc1ccc(NC(=O)NC2CCCCC2)cc1", "note": "(stereo not given)", "Potency": "inactive"},
      {"smiles": "O=C(OCCOCCOCCOC(=O)c1ccccc1)c1ccccc1", "Potency": "inactive"},
      {"smiles": "CC(C)C/C=C(\\C=O)c1ccccc1", "Potency": "inactive"},
      {"smiles": "CC(O)CN", "note": "(stereo not given)", "Potency": "inactive"},
      {"smiles": "CC(=O)CC/C=C(\\C)CC/C=C(\\C)CC/C=C(\\C)CCC=C(C)C", "Potency": "inactive"},
      {"smiles": "CC(CC(C#N)(c1ccccc1)C(C)C)N(C)C", "note": "(stereo not given)", "Potency": "inactive"},
      {"smiles": "CC1(C)C(=O)NC(=O)N1CO", "Potency": "inactive"}
    ]}
  ]
}
